aSyn 5UTR act: Activators working through SNCA 5'UTR binding (MLPCN); actives 7.1% (n = 300,000); activity score, % (tested at 7.5 µM), hits read low; AID 1814; alpha-synuclein 5'UTR reporter, activators screen; in the data active = activity score below about -60%
Starred values were filed as active, the others as inactive. These entries were drawn from the full list.

SMILES	aSyn 5UTR act
CCOC(=O)Nc1nc2ccccc2s1	-124.9*
Cc1ccc(N=Nc2cc(C)ccc2N)cc1	61.3
CCC(=O)Nc1cccc(-c2csc(-c3ccccc3)n2)c1	-121.3*
CCCNC(=O)c1c(O)c2c([nH]c1=O)CCCC2	-77.0*
COc1ccc(C(CC(=O)Nc2ccccn2)N2Cc3ccccc3C2=O)cc1 (stereo not drawn)	-113.4*
CN(C(=O)c1ccc(S(=O)(=O)c2cccc(Cl)c2)c([N+](=O)[O-])c1)C1CCCCC1	-86.4*
Cc1ccc(-n2nnnc2SCC(=O)Nc2sc(C)c(C)c2C#N)cc1C	-71.4*
Cc1cc(NCCCn2ccnc2)n2ncc(-c3ccc(Cl)cc3)c2n1	59.8
O=c1c2oc3nc4c(cc3c2ncn1CCCc1ccccc1)CCCC4	-105.1*
CC(=O)Nc1ccc(NC(=O)c2cc(-c3ccc(C)c(C)c3O)n[nH]2)cc1	-169.7*
O=[N+]([O-])c1cc(-c2cnc3ccccc3n2)ccc1Oc1ccc(F)cc1	-149.6*
O=C(Nc1ccc(N2CCOCC2)c(Cl)c1)c1ccc(Br)o1	-253.2*
CCN(CC)C(=O)Oc1ccc2c(=O)c(-c3ccc(OC)cc3)coc2c1	-125.2*
CCc1ccc(Nc2nnc(SCC(=O)Nc3sccc3C(N)=O)s2)cc1	-86.3*
Cn1c(CNc2nc3ccccc3n2C)nc2ccccc21	-81.4*
CCc1nnc(NC(=O)c2ccc(N(C)S(=O)(=O)c3ccccc3)cc2)s1	-129.0*
O=S(=O)(c1ccc(Nc2ccc(-c3ccc4c(c3)OCCO4)nn2)cc1)N1CCCC1	-120.8*
O=C(c1ccc(F)cc1)n1ccc(-c2cnc(-c3ccccc3)s2)n1	-124.1*
CC1(C)CC(=O)c2cnc(N3CCN(c4ccccc4)CC3)nc2C1	-61.5*
CN(C)c1ccc(C(=S)NC2CCCCC2)cc1	-111.2*
Cc1ccc(N=Nc2cc(C)ccc2O)c(C)c1	-214.9*
Cc1c(C(=O)c2ccccc2)oc2ccc3ccccc3c12	-116.4*
CC(CC(=O)NCc1ccccc1)C1CCCO1 (stereo not drawn)	-62.0*
CC(C)(C)c1cc(NC(=O)Nc2ccccc2)no1	-196.7*
CCOC(=O)/C(N=Nc1ccc2c(c1)OCO2)=C(\C)O	-123.3*
SMILES	aSyn 5UTR act
COC(=O)/C(=C\C(=O)c1ccccc1)Nc1ccc(OC)cc1	-93.0*
O=C(/C=C/c1cccc([N+](=O)[O-])c1)Nc1ccc(Cl)cn1	-92.0*
COc1ccc(CNC(=O)Cn2cccc2C(=O)c2ccccc2C)cc1	-101.3*
CC(C)Cc1cc(-c2ccco2)c(C#N)c(N)n1	69.8
Cc1ccc(-c2cc(C(=O)NCc3ccccn3)c3ccccc3n2)cc1C	-123.9*
COc1ccc(NC(=O)Nc2nnc(C(C)C)s2)cc1	-134.9*
COc1ccc(OC)c(-c2cc(C(=O)Nc3cccc(Cl)c3)no2)c1	-67.9*
Cc1cccc(C(=O)Nc2nnc(-c3ccc(C(C)(C)C)cc3)s2)c1	-102.2*
C(=N/Nc1nc(-c2ccccc2)cc(-c2ccccc2)n1)/c1cccnc1	-121.0*
CSc1ccc(CNc2ccc(Cl)cc2)cc1	-114.1*
O=C(CS(=O)(=O)c1ccccc1)N1CCc2ccccc21	-106.8*
CC1CCC(NC(=O)C(=O)Nc2ccc3c(c2)OCO3)CC1 (stereo not drawn)	-114.2*
CCc1ccc(NC(=O)[C@H](C)NC(=O)C2CCN(C(=O)[C@@H](N)Cc3ccccc3)CC2)cc1	-84.4*
Cc1coc2c1C(=O)C(=O)c1c-2ccc2c1CCCC2(C)C	63.0
O/N=C/c1cc(Br)ccc1OCc1ccc(F)cc1	-78.6*
Nc1ccc2oc3ccccc3c2c1	-100.5*
COC(=O)/C=C1\C(=O)N(c2nc3ccccc3s2)C(=S)N1c1ccc(F)cc1	-174.7*
Cc1ccc(-c2c(C)sc(=NC(=O)c3ccco3)n2C)cc1	-122.8*
CC(C)(C)OC(=O)N/N=C\c1ccc(OC(=O)c2ccco2)cc1	-84.4*
Cc1nn(C)cc1/C=C/C(=O)c1ccc(O)cc1	-228.5*
O=C(COC(=O)CNC(=O)c1ccccc1)Nc1nc(-c2ccccc2)cs1	-71.1*
O=C(CNS(=O)(=O)c1cccs1)Nc1ccc2c(c1)OCCO2	-90.8*
Cc1ccc(C)n1-c1ccc(C(=O)Nc2ccccc2F)cc1	-157.2*
CC(C)N1C(=O)/C(=C/c2nc3ccccc3c(=O)n2-c2ccccc2)c2ccccc21	-66.5*
c1ccc(Cn2ccc(-c3cnc(-c4ccccc4)s3)n2)cc1	-105.6*
SMILES	aSyn 5UTR act
CCCCN1C(=O)/C(=C/C=C2/CC(C)(C)CN2C)SC1=S	-133.8*
Cc1ccc2[nH]c3ccccc3c(=O)c2c1	-93.0*
Cc1ccc(-c2nc(-c3ccccn3)no2)cc1Cl	103.8
O=C(Nc1nnc(-c2ccc3c(c2)CCCC3)o1)C1CCCCC1	-84.3*
N#Cc1c(N2CCCC2)nc(N)c2c(N)nc(N3CCCC3)cc12	-172.6*
CCC(C)C(=O)N1CCCC(c2nc(-c3cccs3)no2)C1 (stereo not drawn)	-125.9*
O=C(/C=C/c1cnc2ccccc2n1)NC12CC3CC(CC(C3)C1)C2	-139.6*
C=CCOc1ccc(C(=O)NC2CCCCC2)cc1	-161.1*
COc1ccccc1C(=O)NNC(=O)c1cccc(C)c1	-138.5*
FC(F)(F)c1ccc(NCc2ccccn2)nc1	-166.6*
Fc1ccc2nc(N3CCOCC3)sc2c1	-131.3*

From PubChem BioAssay
